Laboratory results taken from PubChem BioAssay AID931 (National Center for Advancing Translational Sciences (NCATS), 2007).
Results filed as inconclusive are left out. Values without a mark were called inactive. The source made the active and inactive calls. Calls come from the whole dose curve; as a rule, active = well fitted cell-killing curve with a large enough effect; inconclusive = small, poorly fitted or top-dose-only effect; inactive = flat fitted curve, though single readings scatter.

Test: Confirmation and Secondary Assay for Modulators of Hemoglobin Beta Chain Splicing at IVS2 654 locus: Cytotoxicity
Conditions: HBB IVS2-654 splicing reporter cells; series mostly up to 46.1 µM; activity change, negative = cytotoxicity: at the top concentration
From the text: NIH Chemical Genomics Center [NCGC]
NIH Molecular Libraries Screening Centers Network [MLSCN]
PI Name: Dr. Ryszard Kole
Modulation of Alternative Splicing as Therapy
Abnormal splicing is associated with a number of diseases, including cancer and genetic diseases such as cystic fibrosis, muscular dystrophy and beta-thalassemia. Alteration of disease associated splicing patterns provides a promising target for treatment. […] Mutations in the second intron of the b-globin gene at positions 654 or 705 are clinically relevant and cause mis-splicing which results in an out of frame gene product.
Examination of toxicity of select compounds in EGFP-654 HeLa Cells
HeLa cell lines were stably transfected with a construct in which the EGFP (enhanced green fluorescent protein) cDNA was interrupted by the second intron of the beta-globin gene (IVS2-654). The ISV2 intron contains mutations which cause mis-splicing of EGFP and premature termination of EGFP which results in a nonfluorescent protein product. […] Expression of the transgene was driven by the CMV promoter. Compounds, and related structures identified in the primary screen as potential splicing modulation were examined for their effects on cell toxicity in this follow up assay .
NCGC Assay Protocol Summary:
Toxicity Screening. Freshly thawed HeLa EGFP-654 cells were seeded in 5 ul of optimem media (Invitrogen) containing 2 % fetal calf serum (Hyclone) and 1x penicillin/streptomycin (Invitrogen) at a concentration of 500 cells per well in 1536-well plates. Cells were incubated overnight at 37C in 5% CO2. The next day, cells were treated with DMSO, 500 nM antisense ISV2 654 PNA control oligo, or library compound and allowed to grow at 37C in 5% CO2 for 2 days. Cells were treated with 5 ul/well of freshly prepared ATPlite (Perkin Elmer) and cells were allowed to lyse at room temperature for 5 minutes. Luminescence was captured on an Viewlux CCD imager (Perkin Elmer) using a 15 second integration time and cell death was measured by comparing compound treatments to DMSO treatment (no cell death).
Keywords: Thalassemia, beta-thalassemia, beta-globin, EGFP, ISV2 654, ISV2 705, SSO, PNA, antisense, splicing, ATPlite, toxicity, MLSMR, MLSCN, NIH Roadmap, qHTS, NCGC

Row | SMILES | Potency | activity change, negative = cytotoxicity [%]
1 | OCC1OC(n2cnc3c(=S)nc[nH]c32)C(O)C1O (centres undefined) | 3160 nM (active) | 
2 | O=c1[nH]c(=O)n(C2CC(O)C(CO)O2)cc1F (centres undefined) |  | -25
3 | Nc1ccn([C@H]2CC[C@@H](CO)O2)c(=O)n1 |  | 1.26
4 | Nc1ncnc2c1nc(Cl)n2C1OC(CO)C(O)C1O (centres undefined) |  | 6.51
5 | CSc1ncnc2c1ncn2C1OC(CO)C(O)C1O (centres undefined) | 794 nM (active) | 
6 | Nc1ncn([C@@H]2O[C@H](CO)[C@@H](O)[C@H]2O)c(=O)n1 | 1260 nM (active) | 
7 | NC1=NC(S)C2N=CN=C2N1 (centres undefined) | 316 nM (active) | 
8 | S=C1NC=NC2N=CNC12 (centres undefined) | 199 nM (active) | 
9 | OCC1OC(n2cnc3c(Cl)ncnc32)C(O)C1O (centres undefined) |  | -9.7
10 | Nc1ncnc2c1nc(Br)n2C1OC(CO)C(O)C1O (centres undefined) |  | -26.4
11 | N=c1ccn2c(n1)O[C@@H]1[C@@H](O)[C@H](CO)O[C@H]12 |  | -14
12 | Nc1nc(Cl)nc2c1ncn2[C@H]1C[C@H](O)[C@@H](CO)O1 |  | -14.5
13 | Nc1nc(=O)n(C2OC(CO)C(O)C2O)cc1Cl (centres undefined) |  | -10.6
14 | Cn1cnc([N+](=O)[O-])c1Sc1ncnc2nc[nH]c12 | 316 nM (active) | 
